# Assay results published in PubChem BioAssay AID1159580 (chemical genetic matrix, 2015).
# The whole screen tested about 5,500 compounds, of which about 2,000 (36%) were called active. Roughly 18% stayed inconclusive and do not appear here. The list shows a part of the results. Values without a mark were called inactive. No stated cut-off is given here; in the data, active means normalized growth mostly below about 0.91 (no sharp cut-off); inconclusive means no clear call, values can overlap the other calls; inactive means mostly above about 0.92.
# Test: chemical genetic growth profiling, strain panel (AID 1159580);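 further: tested at 20 µM; growth read once vehicle control cultures reached saturation at 30 °C; 1 = growth at the plate median or of vehicle wells; lower values mean less growth of the strain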
# Details: S. cerevisiae deletion strains, growth OD
smiles,measurement,setting,value
CC[C@@H]1C=C/C=C/C[C@H](C)[C@@H](O)[C@](C)(O)C(=O)[C@H](C)[C@@H](O)[C@H](C)C(=O)[C@H](C)[C@@H](O)[C@H](C)/C=C/C(=O)O[C@H]2[C@@H](C)[C@@H](CC1)O[C@@]1(CC[C@@H](C)[C@@H](C[C@H](C)O)O1)[C@@H]2C,normalized growth,"locus YAL021C, strain ccr4, hits give low values",0.977
same,normalized growth,"locus YAL026C, strain drs2, hits give low values",1.01
same,normalized growth,"locus YAL030W, strain snc1, hits give low values",1
same,normalized growth,"locus YBL061C, strain skt5, hits give low values",1
same,normalized growth,"locus YBR009C, strain hhf1, hits give low values",0.985
same,normalized growth,"locus YBR023C, strain chs3, hits give low values",1
same,normalized growth,"locus YBR171W, strain sec66, hits give low values",1.01
same,normalized growth,"locus YBR231C, strain swc5, hits give low values",1
same,normalized growth,"locus YBR279W, strain paf1, hits give low values",0.982
same,normalized growth,"locus YCL011C, strain gbp2, hits give low values",1.02
same,normalized growth,"locus YCL016C, strain dcc1, hits give low values",1.02
same,normalized growth,"locus YCL061C, strain MRC1, hits give low values",1.01
same,normalized growth,"locus YCL069W, strain vba3, hits give low values",1.01
same,normalized growth,"locus YCR088W, strain abp1, hits give low values",1.02
same,normalized growth,"locus YDL005C, strain med2, hits give low values",1
same,normalized growth,"locus YDL040C, strain nat1, hits give low values",1.01
same,normalized growth,"locus YDR001C, strain nth1, hits give low values",1.01
same,normalized growth,"locus YDR069C, strain doa4, hits give low values",0.997
same,normalized growth,"locus YDR137W, strain rgp1, hits give low values",0.899
same,normalized growth,"locus YDR159W, strain sac3, hits give low values",0.953
same,normalized growth,"locus YDR195W, strain ref2",0.999
same,normalized growth,"locus YDR297W, strain sur2, hits give low values",1.01
same,normalized growth,"locus YDR334W, strain swr1, hits give low values",1.02
same,normalized growth,"locus YDR335W, strain msn5, hits give low values",1.01
same,normalized growth,"locus YDR392W, strain spt3, hits give low values",0.958
same,normalized growth,"locus YEL003W, strain gim4, hits give low values",1.01
same,normalized growth,"locus YEL037C, strain rad23, hits give low values",1.02
same,normalized growth,"locus YEL061C, strain CIN8 (second series), hits give low values",1.01
same,normalized growth,"locus YER015W, strain faa2, hits give low values",0.997
same,normalized growth,"locus YER016W, strain bim1, hits give low values",1.01
same,normalized growth,"locus YER111C, strain swi4, hits give low values",1.01
same,normalized growth,"locus YER155C, strain BEM2 (second series), hits give low values",1.03
same,normalized growth,"locus YFR010W, strain ubp6, hits give low values",1
same,normalized growth,"locus YGL167C, strain pmr1, hits give low values",1.01
same,normalized growth,"locus YGL173C, strain kem1, hits give low values",0.996
same,normalized growth,"locus YGL227W, strain vid30, hits give low values",1.01
same,normalized growth,"locus YGL240W, strain doc1, hits give low values",1.01
same,normalized growth,"locus YGL253W, strain hxk2, hits give low values",0.927
same,normalized growth,"locus YHR013C, strain ard1, hits give low values",0.967
same,normalized growth,"locus YHR027C, strain rpn1, hits give low values",1
same,normalized growth,"locus YHR142W, strain chs7, hits give low values",1.03
same,normalized growth,"locus YJL092W, strain hpr5, hits give low values",1.01
same,normalized growth,"locus YJL095W, strain BCK1 (second series), hits give low values",1.02
same,normalized growth,"locus YJL115W, strain asf1, hits give low values",1.01
same,normalized growth,"locus YJL129C, strain trk1, hits give low values",0.967
same,normalized growth,"locus YJL154C, strain vps35, hits give low values",1.01
same,normalized growth,"locus YJL164C, strain tpk1, hits give low values",0.987
same,normalized growth,"locus YJL166W, strain qcr8, hits give low values",1.01
same,normalized growth,"locus YJL187C, strain SWE1, hits give low values",1.01
same,normalized growth,"locus YKL160W, strain elf1, hits give low values",0.997
same,normalized growth,"locus YKR026C, strain gcn3, hits give low values",0.99
same,normalized growth,"locus YKR091W, strain srl3, hits give low values",1.01
same,normalized growth,"locus YLL001W, strain dnm1, hits give low values",0.984
same,normalized growth,"locus YLL026W, hits give low values",1.01
same,normalized growth,"locus YLL041C, strain sdh2, hits give low values",1.01
same,normalized growth,"locus YLR027C, strain aat2, hits give low values",0.995
same,normalized growth,"locus YLR221C, strain rsa3, hits give low values",1.02
same,normalized growth,"locus YLR258W, strain gsy2, hits give low values",0.997
same,normalized growth,"locus YLR262C, strain YPT6 (second series), hits give low values",0.852 (active)
same,normalized growth,"locus YLR320W, strain mms22, hits give low values",0.984
same,normalized growth,"locus YLR342W, strain FKS1, hits give low values",1
same,normalized growth,"locus YLR357W, strain rsc2, hits give low values",1.03
same,normalized growth,"locus YLR370C, strain arc18, hits give low values",0.994
same,normalized growth,"locus YLR384C, strain iki3, hits give low values",0.999
same,normalized growth,"locus YML120C, strain ndi1, hits give low values",0.995
same,normalized growth,"locus YMR058W, strain fet3, hits give low values",1.02
same,normalized growth,"locus YMR125W, strain sto1, hits give low values",1.04
same,normalized growth,"locus YMR129W, hits give low values",0.999
same,normalized growth,"locus YMR205C, strain PFK2, hits give low values",0.815 (active)
same,normalized growth,"locus YMR231W, strain pep5, hits give low values",1
same,normalized growth,"locus YNL071W, strain lat1, hits give low values",1.01
same,normalized growth,"locus YNL209W, strain ssb2, hits give low values",0.997
same,normalized growth,"locus YNL248C, strain rpa49, hits give low values",1.01
same,normalized growth,"locus YNL322C, strain KRE1 (second series), hits give low values",1.02
same,normalized growth,"locus YNR049C, strain mso1, hits give low values",1.02
same,normalized growth,"locus YOR001W, strain rrp6, hits give low values",0.999
same,normalized growth,"locus YOR070C, strain gyp1, hits give low values",1
same,normalized growth,"locus YOR080W, strain dia2, hits give low values",1.01
same,normalized growth,"locus YOR083W, strain WHI5, hits give low values",1
same,normalized growth,"locus YOR106W, strain vam3, hits give low values",0.99
same,normalized growth,"locus YOR265W, strain rbl2, hits give low values",1
same,normalized growth,"locus YOR270C, strain vph1, hits give low values",0.914
same,normalized growth,"locus YOR290C, strain snf2, hits give low values",0.966
same,normalized growth,"locus YPL051W, strain arl3, hits give low values",1.01
same,normalized growth,"locus YPL078C, strain atp4, hits give low values",1.02
same,normalized growth,"locus YPL106C, strain sse1, hits give low values",0.807 (active)
same,normalized growth,"locus YPL240C, strain hsp82, hits give low values",0.989
C[N+](C)(C)CCC(=O)c1cccc2ccccc12,normalized growth,"locus YAL040C, strain CLN3, hits give low values",0.095 (active)
same,normalized growth,"locus YCL061C, strain MRC1 (second series), hits give low values",0.951
same,normalized growth,"locus YDR150W, strain NUM1, hits give low values",0.972
same,normalized growth,"locus YDR363W, strain ESC2, hits give low values",0.962
same,normalized growth,"locus YGR078C, strain PAC10, hits give low values",0.989
same,normalized growth,"locus YJR075W, strain HOC1, hits give low values",0.813 (active)
same,normalized growth,"locus YMR263W, strain SAP30, hits give low values",0.99
same,normalized growth,"locus YMR307W, strain GAS1, hits give low values",0.775 (active)
same,normalized growth,"locus YNL153C, strain GIM3, hits give low values",0.104 (active)
same,normalized growth,"locus YNL175C, strain NOP13, hits give low values",0.0891 (active)
same,normalized growth,"locus YNL197C, strain WHI3, hits give low values",0.93
same,normalized growth,"locus YNL224C, strain SQS1, hits give low values",0.0743 (active)
same,normalized growth,"locus YOR083W, strain WHI5 (second series), hits give low values",0.231 (active)
same,normalized growth,"locus YPL241C, strain CIN2, hits give low values",1
COc1cccc(C2CCN(C(=O)c3cccc4ccccc34)CC2)c1,normalized growth,"locus YAR019C, strain CDC15, hits give low values",0.996
same,normalized growth,"locus YBL105C, strain PKC1, hits give low values",0.988
same,normalized growth,"locus YBR135W, strain CKS1, hits give low values",0.982
same,normalized growth,"locus YBR136W, strain MEC1, hits give low values",0.981
same,normalized growth,"locus YBR160W, strain CDC28, hits give low values",0.991
same,normalized growth,"locus YDL017W, strain CDC7, hits give low values",0.99
same,normalized growth,"locus YDL028C, strain MPS1, hits give low values",0.993
same,normalized growth,"locus YDL101C, strain DUN1, hits give low values",0.982
same,normalized growth,"locus YDL108W, strain KIN28, hits give low values",0.987
same,normalized growth,"locus YDL132W, strain cdc53, hits give low values",0.993
same,normalized growth,"locus YDL214C, strain PRR2, hits give low values",0.866
same,normalized growth,"locus YDR052C, strain DBF4, hits give low values",0.99
same,normalized growth,"locus YDR054C, strain cdc34, hits give low values",0.988
same,normalized growth,"locus YDR226W, strain ADK1, hits give low values",0.988
same,normalized growth,"locus YDR477W, strain SNF1, hits give low values",0.923
same,normalized growth,"locus YER123W, strain YCK3, hits give low values",0.828
same,normalized growth,"locus YER133W, strain GLC7, hits give low values",0.899
same,normalized growth,"locus YFL009W, strain cdc4, hits give low values",0.992
same,normalized growth,"locus YFL029C, strain CAK1, hits give low values",0.99
same,normalized growth,"locus YFR003C, strain YPI1, hits give low values",0.987
same,normalized growth,"locus YFR019W, strain FAB1, hits give low values",0.89
same,normalized growth,"locus YFR028C, strain CDC14, hits give low values",0.99
same,normalized growth,"locus YGR040W, strain KSS1, hits give low values",0.904
same,normalized growth,"locus YGR052W, strain FMP48, hits give low values",0.958
same,normalized growth,"locus YGR092W, strain DBF2, hits give low values",0.903
same,normalized growth,"locus YHR030C, strain SLT2, hits give low values",1
same,normalized growth,"locus YHR079C, strain IRE1, hits give low values",0.967
same,normalized growth,"locus YHR082C, strain KSP1, hits give low values",0.946
same,normalized growth,"locus YHR205W, strain SCH9, hits give low values",0.907
same,normalized growth,"locus YIL147C, strain SLN1, hits give low values",0.987
same,normalized growth,"locus YJL095W, strain BCK1, hits give low values",0.973
same,normalized growth,"locus YJL128C, strain PBS2, hits give low values",0.935
same,normalized growth,"locus YJL157C, strain FAR1, hits give low values",0.886
same,normalized growth,"locus YJR016C, strain ILV3, hits give low values",0.99
same,normalized growth,"locus YJR066W, strain TOR1 (second series), hits give low values",0.882
same,normalized growth,"locus YJR066W, strain TOR1, hits give low values",0.948
same,normalized growth,"locus YKL048C, strain ELM1, hits give low values",0.919
same,normalized growth,"locus YKL067W, strain YNK1, hits give low values",0.907
same,normalized growth,"locus YKL101W, strain HSL1, hits give low values",0.882
same,normalized growth,"locus YKL193C, strain SDS22, hits give low values",0.991
same,normalized growth,"locus YKL203C, strain TOR2, hits give low values",0.978
same,normalized growth,"locus YLR113W, strain HOG1, hits give low values",0.91
same,normalized growth,"locus YLR133W, strain CKI1, hits give low values",0.94
same,normalized growth,"locus YLR403W, strain SFP1, hits give low values",0.922
same,normalized growth,"locus YML070W, strain DAK1, hits give low values",0.859
same,normalized growth,"locus YMR001C, strain CDC5, hits give low values",0.987
same,normalized growth,"locus YMR205C, strain PFK2 (second series), hits give low values",0.914
same,normalized growth,"locus YMR277W, strain FCP1, hits give low values",0.995
same,normalized growth,"locus YNL006W, strain LST8, hits give low values",0.987
same,normalized growth,"locus YNL020C, strain ARK1, hits give low values",0.9
same,normalized growth,"locus YNL161W, strain CBK1, hits give low values",0.992
same,normalized growth,"locus YNL183C, strain NPR1, hits give low values",0.963
same,normalized growth,"locus YNL207W, strain RIO2, hits give low values",0.997
same,normalized growth,"locus YNL222W, strain SSU72, hits give low values",0.994
same,normalized growth,"locus YNL307C, strain MCK1 (second series), hits give low values",0.903
same,normalized growth,"locus YOL078W, strain AVO1, hits give low values",0.997
same,normalized growth,"locus YOL136C, strain PFK27, hits give low values",0.898
same,normalized growth,"locus YOR061W, strain CKA2, hits give low values",0.877
same,normalized growth,"locus YOR119C, strain RIO1, hits give low values",0.954
same,normalized growth,"locus YOR231W, strain MKK1, hits give low values",0.935
same,normalized growth,"locus YOR329C, strain SCD5, hits give low values",0.991
same,normalized growth,"locus YPL031C, strain PHO85, hits give low values",0.913
same,normalized growth,"locus YPL153C, strain RAD53, hits give low values",0.899
same,normalized growth,"locus YPL204W, strain HRR25, hits give low values",0.923
same,normalized growth,"locus YPL209C, strain IPL1, hits give low values",0.992
same,normalized growth,"locus YPL256C, strain CLN2, hits give low values",0.942
same,normalized growth,"locus YPR025C, strain CCL1, hits give low values",0.995
same,normalized growth,"locus YPR106W, strain ISR1, hits give low values",0.979
same,normalized growth,"locus YPR111W, strain DBF20, hits give low values",0.975
same,normalized growth,"strain NNK1, hits give low values",0.976
same,normalized growth,"strain TSCII, hits give low values",0.993
